Test results published in PubChem BioAssay.
“And” between values parts separate entries of the source, which are not always exact repeats. Equal entries are not always repeated.

Each compound was assayed against NADPH oxidase 5 (Homo sapiens) (UniProt Q96PH1) (assay: NOX5-dependent H2O2 signal modulators, primary screen, NOX inhibitor project, cell-based, HEK293-NOX5, Amplex Red fluorescence (AID 1161)). Settings: HEK293-NOX5, ionomycin, 45 min, higher = more signal.
Sequence of NADPH oxidase 5 (Homo sapiens) (Q96PH1 whole entry, looked up): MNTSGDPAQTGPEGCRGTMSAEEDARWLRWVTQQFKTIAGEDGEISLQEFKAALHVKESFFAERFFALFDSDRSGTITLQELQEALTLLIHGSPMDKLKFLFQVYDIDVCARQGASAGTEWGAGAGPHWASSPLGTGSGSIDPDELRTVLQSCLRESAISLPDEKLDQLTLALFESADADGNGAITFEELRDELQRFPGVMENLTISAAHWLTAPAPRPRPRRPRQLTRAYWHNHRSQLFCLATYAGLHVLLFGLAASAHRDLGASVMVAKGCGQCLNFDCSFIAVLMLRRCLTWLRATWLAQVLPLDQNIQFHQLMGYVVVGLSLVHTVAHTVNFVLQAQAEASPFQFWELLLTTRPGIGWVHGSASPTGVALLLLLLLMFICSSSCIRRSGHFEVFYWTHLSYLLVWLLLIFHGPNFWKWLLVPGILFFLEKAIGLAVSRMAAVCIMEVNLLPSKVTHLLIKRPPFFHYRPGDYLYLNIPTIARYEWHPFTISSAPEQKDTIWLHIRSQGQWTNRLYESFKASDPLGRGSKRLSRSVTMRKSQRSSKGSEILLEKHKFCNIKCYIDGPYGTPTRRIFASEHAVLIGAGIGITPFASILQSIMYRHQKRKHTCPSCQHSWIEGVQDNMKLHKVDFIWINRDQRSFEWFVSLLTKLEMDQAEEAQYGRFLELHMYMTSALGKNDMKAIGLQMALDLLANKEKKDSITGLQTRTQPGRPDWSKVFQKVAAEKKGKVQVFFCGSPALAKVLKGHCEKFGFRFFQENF
For COC(=O)C1=C(C)N(Cc2ccccc2)[C@]23O[C@](C(=O)OC)(C(=O)N2[C@@H]1c1ccccc1)[C@@H](C(=O)OC)[C@H]3C(=O)OC, the z-score was 0.371 and 0.422.
Work on CO[C@@H]1COC(=O)CC=C[C@H](C)COC(=O)[C@H](C)NC(=O)CC=C[C@H]1C yielded a z-score of -0.47.
COC(=O)C1=C(C)N(Cc2ccccc2)C2=C(C(C)=O)[C@H](c3ccccc3)[C@@](O)(C(=O)OC)C(=O)N2[C@@H]1c1ccccc1 was tested, and the z-score was 0.784 and 0.53.
With C[N+](C)(C)CCCCNC(=O)[C@H]1C[C@H]2C(=O)N[C@@H](CCCC[N+](C)(C)C)C(=O)N2[C@H]1c1cccc(OCCO)c1 the z-score was 0.0197 and 0.0552.
For CCOC(=O)NN=C1C[C@@H](O)[C@@H](O)[C@@H]2[C@@H]3C(=O)N(Cc4ccc5c(c4)OCO5)C(=O)[C@@H]3CC[C@@H]12, the z-score was 0.175.
With C[N+](C)(C)CCCCNC(=O)[C@H]1C[C@H]2C(=O)N[C@@H](CCCC[N+](C)(C)C)C(=O)N2[C@H]1c1ccc(O)cc1 the z-score was -0.693 and -2.66.
In the case of O=c1n(-c2ccccc2)c(=O)n2n1CC[C@@H]1C(=NOC[C@@H](O)COCc3ccco3)[C@H]3O[C@H]3[C@@H](O)[C@@H]12, the z-score is reported as 1.33 and -0.41.
For C=C[C@@H](C)[C@H](O)c1ccc(O)c2ccccc12, the z-score was 1.07 and 1.48.
For COC(=O)C1=C(C)N(Cc2ccccc2)C2=C(C(C)=O)C[C@@](O)(C(=O)OC)C(=O)N2[C@@H]1c1ccccc1, the z-score was 1 and 1.04.
For CCC[C@@H]1C[C@@]1(CCC)[C@@H](NC(=O)c1ccc(-c2ccccc2)cc1)c1cccc(Cl)c1, the z-score was -1.31 and -1.93.
For C=CCN(CCCC)C(=O)C1N(CCOCCO)C(=O)C2C(C(=O)O)C3C=CC21O3 (stereo not given), the z-score was -0.512 and 0.152.
For C=CCN(Cc1ccccc1)C(=O)C1N(CCOCCO)C(=O)C2C(C(=O)O)C3C=CC21O3 (stereo not given), the z-score was 0.93 and -0.825.
With C=CC[C@@H](O)c1ccc(O)c2ccccc12 the z-score was 1.61 and 0.954.
For CO[C@@H]1C=CCC(=O)N2CCC[C@H]2C(=O)OC[C@H](C)C(=O)OC[C@H]1C, the z-score was 0.221.
CN1C(=O)C2CC=C([C@H]3Oc4ccccc4S(=O)(=O)N4CCC[C@@H]34)CC2C1=O (stereo not given in full) was tested, and the z-score was -1.31 and -1.46.
For CCOC(=O)c1ccc(NC(=O)O[C@H]2[C@H](OC(=O)Nc3ccccc3)[C@@H](OC(=O)Nc3ccccc3)[C@@H](OC)O[C@@H]2CO)cc1, the z-score was -0.851 and -1.69.
In the case of C=CCN(Cc1ccccc1)C(=O)C(c1cccs1)N(C(=O)/C=C\C(=O)O)c1c(Cl)cccc1CO (stereo not given), the z-score is reported as 0.0528 and 0.284.
With CC(CO)N1C(=O)[C@@H]2C3C(=O)OCCC=C[C@H]3OC23C=CCN(CCN2CCOCC2)C(=O)[C@@H]13 (stereo not given in full) the z-score was 1.25 and 2.04.
Compound CO[C@H]1COC(=O)CC=C[C@@H](C)COC(=O)[C@@H](OCc2ccccc2)C=C[C@@H]1C has a z-score of 0.308.
CCCC[C@@H]1CN2[C@@H](CC[C@@H](C)[C@@H]2c2ccc(Br)cc2)C(=O)O1 was tested, and the z-score was 0.637 and 0.0426.
CCN1C(=O)[C@H]2[C@H]3[C@H](O)[C@H](O)CC(=NOC[C@@H](O)COCc4ccco4)[C@@H]3CC[C@H]2C1=O was tested, and the z-score was -0.844 and -0.174.
C=CCN(CCCCC)C(=O)C(c1cccs1)N(C(=O)/C=C\C(=O)O)c1ccc(CCO)cc1 (stereo not given) was tested, and the z-score was 0.614 and 0.19.
With C=CCN(C(=O)C1N(c2c(Cl)cccc2CO)C(=O)C2C(C(=O)O)C3C=CC21O3)c1ccc(OC)cc1 (stereo not given) the z-score was -0.136 and 0.192.
For C=CCN(CCCC)C(=O)C1N(C(C)(C)CO)C(=O)C2C(C(=O)O)C3C=CC21O3 (stereo not given), the z-score was 0.616 and 0.0892.
In the case of C=C[C@@H](C)[C@@H](O)c1ccc(OCCO)cc1, the z-score is reported as -0.0389 and -0.521.
C=CCN(CCCCC)C(=O)C1N(C(C)(C)CO)C(=O)C2C(C(=O)O)C3C=CC21O3 (stereo not given) was tested, and the z-score was 0.101 and 0.407.
CCOC(=O)[C@@H]1CC2O[C@]23C[C@@H]1C(=O)N1CCC[C@@H]1[C@H]3O[Si](C)(C)C(C)(C)C (stereo not given in full) was tested, and the z-score was -2.39 and -0.882.
In the case of CCOC(=O)C[C@H]1[C@H](OC(=O)c2ccccc2-c2ccccc2)[C@@H](NC(=O)Cc2ccc(OC)cc2)c2cc(OCCCO)ccc2N1C(=O)Cc1ccc(OC)cc1, the z-score is reported as 1.79 and 0.274.
COC(=O)CC=C[C@@H](C)[C@@H](CO)NS(=O)(=O)c1ccc(C)cc1 was tested, and the z-score was -0.00181 and 0.301.
For C[N+](C)(C)CCCCCCNC(=O)[C@@H]1C[C@@H]2C(=O)N[C@@H](CCCC[N+](C)(C)C)C(=O)N2[C@@H]1c1ccc(O)cc1, the z-score was 0.58 and -0.839.
With COC(=O)C1=C(C)N(Cc2ccccc2)C2=C3C(=O)CCC[C@@H]3[C@@](O)(C(=O)OC)C(=O)N2[C@@H]1c1ccccc1 the z-score was -0.0435 and -0.704.
O=C1C[C@]2(c3ccc([N+](=O)[O-])cc3)C(=O)N(Cc3ccccc3)c3cc(CO)ccc3[C@H]2N1C1CCCCC1 was tested, and the z-score was -0.416 and -0.385.
With CC(C)=CCCC(C)=CCON=C1C[C@@H](O)[C@@H](O)[C@@H]2[C@@H]3C(=O)N([C@@H](C)c4ccccc4)C(=O)[C@@H]3CC[C@H]12 the z-score was -4.23.
For C[C@@H]1CC[C@H]2C(=O)NC[C@@H](O)CN2[C@H]1c1ccc(Br)cc1, the z-score was 0.646 and 0.135.
For COc1ccc(O[C@H]2C=C[C@@H](c3ccccc3)O[C@@H]2COC(=O)CCC(C)=NO[C@H](C)c2cn([C@H](CO)Cc3ccccc3)nn2)cc1, the z-score was -1.63 and -3.66.
With C=CCN(CCCC)C(=O)C(c1cccs1)N(C(=O)/C=C\C(=O)O)c1c(Cl)cccc1CO (stereo not given) the z-score was 0.16 and 0.227.
CC(CO)N1C(=O)[C@@H]2C3C(=O)OCCC=C[C@H]3OC23C=CCN(c2ccc(Cl)cc2)C(=O)[C@@H]13 (stereo not given in full) was tested, and the z-score was 2.46 and 2.5.
In the case of C=CCN(C(=O)C(c1cccs1)N(CCOCCO)C(=O)/C=C\C(=O)O)C(C)(C)C (stereo not given), the z-score is reported as 0.0514 and 0.0449.
With C=C[C@H](OC)[C@@H](O)c1ccc(O)c(F)c1 the z-score was 0.0933 and -0.503.
For CC(CO)N1C(=O)[C@@H]2C3C(=O)OCCC=C[C@H]3OC23C=CCN(C(C)(C)C)C(=O)[C@@H]13 (stereo not given in full), the z-score was 1.96 and 2.84.
